In PubChem BioAssay (NCATS):
Where “and” joins values, the source holds several entries; their conditions need not be identical. Equal entries are not always repeated. Records with an inconclusive call do not appear. A number with no mark means an inactive call. Calls of active or inactive are those of the source. The call rests on the fitted dose curve; in most records, active means well fitted activation curve with a large enough effect; inconclusive means small, poorly fitted or top-dose-only effect; inactive means no such curve, though single readings can be large or run the other way.

Target: Cellular tumor antigen p53 (Homo sapiens) (UniProt P04637)
Sequence (P04637 whole entry, looked up): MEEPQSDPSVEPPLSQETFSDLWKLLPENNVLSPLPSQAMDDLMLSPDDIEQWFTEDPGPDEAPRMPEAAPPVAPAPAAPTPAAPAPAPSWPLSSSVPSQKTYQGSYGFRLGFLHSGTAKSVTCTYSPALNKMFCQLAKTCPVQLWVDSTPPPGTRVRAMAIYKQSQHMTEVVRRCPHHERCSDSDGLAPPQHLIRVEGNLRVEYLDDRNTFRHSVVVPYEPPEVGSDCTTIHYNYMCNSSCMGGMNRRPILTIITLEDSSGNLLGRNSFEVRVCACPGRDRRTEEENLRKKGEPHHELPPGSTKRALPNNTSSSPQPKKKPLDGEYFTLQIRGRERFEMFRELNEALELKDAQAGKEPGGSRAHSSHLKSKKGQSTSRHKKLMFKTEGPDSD
Experiment: Primary qHTS for small molecule compounds that upregulate eGFP-tagged delta133p53alpha (in N-terminal) cells. (AID 2060322); further: nearly all actives have a fitted effect of over 75% in size;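 on activation: series mostly up to about 56 µM; 0% = DMSO vehicle and 100% = reference activator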
Settings: NCI-H358 eGFP-delta133p53alpha fluorescence, 24 h; activation: stronger effect = higher value
In short: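 NCI-H358 cells pre-induced 24 h with 10 ng/ml doxycycline to express N-terminal eGFP-delta133p53alpha, then dosed 24 h at 37C without doxycycline; fixed, Hoechst-stained, GFP intensity by laser scanning cytometry, normalized to DMSO (0%) and 57.5 uM 5-azacytidine (100%).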
Potency means the concentration at half of the fitted maximal effect.

Row | Structure (SMILES) | activation [%] | Potency
1 | COc1cc(CCN)cc(OC)c1OC | -6.21 | –
2 | CC(C)N[C@@H]1CCn2c(=O)[nH]c3cccc(c32)[C@@H]1O | 13.7 | –
3 | C[C@]12CC[C@H]3[C@@H](CCC4=CC(=O)CC[C@@]43C)[C@@H]1CC[C@@H]2C(=O)O | 1.69 | –
4 | CCCN1CCO[C@@H]2c3cc(O)ccc3OC[C@@H]21 | 15.2 | –
5 | CCC1(c2ccccc2)CCC(=O)NC1=O (stereo unspecified) | 4.18 | –
6 | CC(C)(C)NCC(O)c1cc(Cl)c(N)c(C(F)(F)F)c1 (stereo unspecified) | -6.21 | –
7 | CC(C)(N)Cc1ccccc1Cl | 10.7 | –
8 | COc1cc(CC(C)N)cc2c1OCO2 (stereo unspecified) | 6.21 | –
9 | C[C@]12CC[C@H]3[C@@H](CCC4=CC(=O)CC[C@@H]43)[C@@H]1CC[C@@H]2OC(=O)CCc1ccccc1 | 2.51 | –
10 | ClCCCN1CCN(c2cccc(Cl)c2)CC1 | -2.82 | –
11 | CC(C)(C)CC(C)(C)c1ccc(O)cc1 | – | 28.2 µM (active) and 30.9 µM (active)
12 | Oc1ccc(Cl)cc1 | -7.34 | –
13 | COc1cc(CC(C)N)cc(OC)c1OC (stereo unspecified) | -10.7 | –
14 | COc1cccc2c1[C@]13CCN(CC4CC4)[C@H](C2)[C@]1(OC)CCC(=O)C3 | -12 | –
15 | O=C(CCCN1CCC(n2c(=O)[nH]c3ccccc32)CC1)c1ccc(F)cc1 | -4.18 | –
16 | CNC(C)Cc1ccc2c(c1)OCO2 (stereo unspecified) | 17.5 | –
17 | O=c1c(C2CC(c3ccc(-c4ccc(Br)cc4)cc3)Cc3ccccc32)c(O)sc2ccccc12 (stereo unspecified) | -13 | –
18 | CC(C)NCC(O)c1ccc(N)c(C#N)c1 (stereo unspecified) | 1.69 | –
19 | Cc1c(Cl)c(=O)oc2cc(OP(=O)(OCCCl)OCCCl)ccc12 | -15.9 | –
20 | Nc1ccc([N+](=O)[O-])cc1 | 28.8 | –
21 | NC(N)=NOCC[C@H](N)C(=O)O | -12 | –
22 | CC(CC(C(N)=O)(c1ccccc1)c1ccccc1)N(C)C (stereo unspecified) | -9.6 | –
23 | CCCCC(CC)COC(=O)c1ccccc1C(=O)OCC(CC)CCCC (stereo unspecified) | 0 | –
24 | Nc1ccc([As](=O)(O)O)cc1 | -5.02 | –
25 | C[C@H]1CCCC=CC2C[C@H](O)C[C@@H]2[C@H](O)C=CC(=O)O1 (stereo partly specified) | 23.5 | –
26 | CCC(=O)O[C@@H]1C=C2CCC3C(CCC4(C)C3CC[C@@H]4OC(=O)CC)C2CC1 (stereo partly specified) | 6.21 | –
